# PubChem BioAssay (EPA / NIEHS)
# Inconclusive results are not listed. The source made the active and inactive calls. How the source made its calls: active means hit-call score of the fitted dose curve at least 0.9, where 1 is the maximum; inconclusive means response in the unintended direction; inactive means score below 0.9.
# Molecular target: PGR (gene 5241) (UniProt P06401)
# Test: TOX21_PR_LUC_Followup_Antagonist: Tox21 HEK293 Progesterone Receptor (PR) Antagonism Luciferase Follow-Up Assay (AID 2283938);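 further: curve fitted upward as signal gain over DMSO baseline despite antagonist label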
# Excerpt: TOX21_PR_LUC_Followup is a secondary assay for specificity for the TOX21_PR_BLA_Agonist assay. To differentiate true PR agonists from cytotoxic substances, this follow up assay is multiplexed with a cell viability assay.TOX21_PR_LUC_Followup_Antagonist is one of one assay component(s) measured or calculated from the TOX21_PR_LUC_Followup assay. It is designed to make measurements of luciferase induction, a form of inducible reporter, as detected with bioluminescence signals by CellTiter-Glo Luciferase-coupled ATP quantitation technologyData from the assay component TOX21_PR_LUC_Followup_Antagonist was analyzed into 1 assay endpoint. This assay endpoint, TOX21_PR_LUC_Followup_Antagonist, was analyzed in the positive analysis fitting direction relative to DMSO as the negative control and baseline of activity. Using a type of inducible reporter, gain-of-signal activity can be used to understand changes in the reporter gene as they relate to the gene NR3C3. Furthermore, this assay endpoint can be referred to as a primary readout, because the performed assay has only produced 1 assay endpoint. To generalize the intended target to other relatable targets, this assay endpoint is annotated to the nuclear receptor target family, where the subfamily is steroidal.
# Quality Control Precautions: Maintain cells below 85-90% confluence in culture medium. For assay purpose, the cells should be cultured in assay medium with 10% charcoal stripped FBS for 5 days with alternate day medium changed to fresh medium. Especially while in assay culture, the cells should not reach more than 85% confluence as they would become harder to detach if they reach over confluence.Assay Protocol: HEK293-PR-A-luc cells were dispensed at 3,000 cells/5 uL/well of culture medium into white wall/solid-bottom 1536-well plates using a Multidrop Combi (ThermoFisher Scientific, Waltham, MA) dispenser. After the assay plates were incubated at 37C and […] for 5 h, 23 nL of compounds dissolved in DMSO, positive controls or DMSO only was transferred to the assay plate by a Pintool station (Kalypsys, San Diego, CA). The plates were incubated at 37C and […] for 16 h. Then 4 uL of ONE-Glo reagent (Promega, Madison, WI) was added to each plate using a BioRAPTR Flying Reagent Dispenser (FRD) workstation (Beckman Coulter, Indianapolis, IN, USA) and luminescence was quantified on a ViewLux (PerkinElmer, Shelton, CT) plate reader after 30 min incubation at room temperature.
# Sequence of PGR (gene 5241) (P06401 whole entry, looked up): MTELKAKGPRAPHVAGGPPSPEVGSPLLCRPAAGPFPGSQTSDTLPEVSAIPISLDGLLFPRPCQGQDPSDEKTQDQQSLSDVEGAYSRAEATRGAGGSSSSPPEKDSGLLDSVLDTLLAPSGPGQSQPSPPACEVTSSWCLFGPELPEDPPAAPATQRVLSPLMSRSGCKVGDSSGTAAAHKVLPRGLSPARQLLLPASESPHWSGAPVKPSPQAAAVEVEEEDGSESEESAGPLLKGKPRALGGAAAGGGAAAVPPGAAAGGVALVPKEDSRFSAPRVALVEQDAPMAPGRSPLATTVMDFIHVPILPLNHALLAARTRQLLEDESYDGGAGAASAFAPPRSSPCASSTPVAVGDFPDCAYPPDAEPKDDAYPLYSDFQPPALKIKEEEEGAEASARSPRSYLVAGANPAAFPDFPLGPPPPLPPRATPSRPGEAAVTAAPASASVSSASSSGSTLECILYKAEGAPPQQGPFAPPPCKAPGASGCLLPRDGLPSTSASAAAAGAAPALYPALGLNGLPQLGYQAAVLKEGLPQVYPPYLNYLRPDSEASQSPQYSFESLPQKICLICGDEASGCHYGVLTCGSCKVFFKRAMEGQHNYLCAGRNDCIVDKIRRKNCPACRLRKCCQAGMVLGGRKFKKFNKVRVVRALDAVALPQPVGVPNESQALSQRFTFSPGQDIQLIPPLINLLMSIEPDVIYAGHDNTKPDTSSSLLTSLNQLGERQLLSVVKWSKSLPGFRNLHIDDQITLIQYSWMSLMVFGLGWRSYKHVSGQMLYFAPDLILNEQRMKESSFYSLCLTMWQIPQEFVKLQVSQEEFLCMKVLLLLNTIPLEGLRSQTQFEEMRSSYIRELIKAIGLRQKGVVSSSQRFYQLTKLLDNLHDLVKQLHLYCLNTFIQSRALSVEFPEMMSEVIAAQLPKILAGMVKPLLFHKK
Structure (SMILES),AC50,outcome
COC(=O)C(c1ccccc1Cl)N1CCc2sccc2C1 (configuration not stated),23 µM (active),–
COC(=O)C1=C(C)NC(COC(N)=O)=C(C(=O)OC(C)C)C1c1cccc(Cl)c1Cl (configuration not stated),7.88 µM (active),–
C[C@]12CCC(=O)C=C1C=C[C@@H]1[C@@H]2CC[C@@]2(C)[C@H]1CC[C@@]21CCC(=O)O1,–,inactive
CN(C1CCCCC1)S(=O)(=O)c1ccccc1N,24.2 µM (active),–
COC(=O)C1=C(C)NC(C)=C(C(=O)OCCN2CCN(C(c3ccccc3)c3ccccc3)CC2)C1c1cccc([N+](=O)[O-])c1 (configuration not stated),23 µM (active),–
O=C1Nc2ccc(Cl)cc2[C@@](C#CC2CC2)(C(F)(F)F)O1,–,inactive
N#C/C(=C1/SC[C@@H](c2ccc(Cl)cc2Cl)S1)n1ccnc1,–,inactive
C=C1C(CCl)(CCl)C2(Cl)C(Cl)C(Cl)C1(Cl)C2(Cl)Cl (configuration not stated),–,inactive
C#C[C@]1(O)CC[C@H]2[C@@H]3CCc4cc(OC5CCCC5)ccc4[C@H]3CC[C@@]21C,16.2 µM (active),–
CCCCN1CCCC1C(=O)Nc1c(C)cc(C)cc1C (configuration not stated),–,inactive
NC(=O)n1c(O)c(C(=O)c2cccs2)c2cc(Cl)ccc21,17.3 µM (active),–
O=C(Nc1ccc(Cl)c(Cl)c1)C1CC1,–,inactive
CCOC(=O)C1=C(C)NC(C)=C(C(=O)OC)C1c1cccc([N+](=O)[O-])c1 (configuration not stated),11.2 µM (active),–
CC(C)C[C@H](NC(=O)[C@H](CCc1ccccc1)NC(=O)CN1CCOCC1)C(=O)N[C@@H](Cc1ccccc1)C(=O)N[C@@H](CC(C)C)C(=O)[C@@]1(C)CO1,8.16 µM (active),–
Cc1ccc(/C=N/n2c(-c3ccccc3)csc2=S)cc1,–,inactive
O=S(=O)(Oc1ccc(Cl)cc1)c1ccccc1,–,inactive
c1cc[c]([Bi]([c]2ccccc2)[c]2ccccc2)cc1,–,inactive
CC(O)(c1ccc(Cl)cc1)c1ccc(Cl)cc1,61.6 µM (active),–
CCn1c2ccccc2c2cc([N+](=O)[O-])ccc21,8.06 µM (active),–

Structure (SMILES),AC50,outcome
Nc1ccccc1S(=O)(=O)c1ccccc1,–,inactive
CC(=O)OCC(=O)[C@@]1(OC(C)=O)[C@@H](C)C[C@H]2[C@@H]3C[C@H](F)C4=CC(=O)C=C[C@]4(C)[C@@]3(F)[C@@H](O)C[C@@]21C,–,inactive
CC(C)C[C@H](NC(=O)[C@H](Cc1ccccc1)NC(=O)c1cnccn1)B(O)O,0.0717 µM (active),–
C[C@H]1C[C@H]2[C@@H]3CCC4=CC(=O)C=C[C@]4(C)[C@@]3(Cl)[C@@H](O)C[C@]2(C)[C@@]1(O)C(=O)CO,–,inactive
COCCOC(=O)C1=C(C)NC(C)=C(C(=O)OC/C=C/c2ccccc2)C1c1cccc([N+](=O)[O-])c1 (configuration not stated),7.18 µM (active),–
C[C@]12CCC(=O)C=C1CC[C@@H]1[C@@H]2CC[C@@]2(C)[C@H]1CC[C@]2(O)C(=O)CO,–,inactive
O=[N+]([O-])c1ccc2c(c1)Cc1ccccc1-2,31 µM (active),–
c1ccc2c(c1)CCc1ccccc1N2,–,inactive
CC1(C)CCC(C)(C)c2cc(NC(=O)c3ccc(C(=O)O)cc3)ccc21,–,inactive
COC(=O)C1=C(C)NC(C)=C(C(=O)OCC(C)=O)C1c1ccccc1[N+](=O)[O-] (configuration not stated),21.5 µM (active),–
Oc1ccc2c(c1)Cc1ccccc1-2,38.1 µM (active),–
CC(=O)OCC(=O)[C@@]1(O)CC[C@H]2[C@@H]3CCC4=CC(=O)C=C[C@]4(C)[C@H]3[C@@H](O)C[C@@]21C,–,inactive
COCCOC(=O)C1=C(C)NC(C)=C(C(=O)OC(C)C)C1c1cccc([N+](=O)[O-])c1 (configuration not stated),26.4 µM (active),–
CC(=O)Oc1ccc2c(c1)CC[C@@H]1[C@@H]2CC[C@]2(C)[C@@H](O)CC[C@@H]12,0.449 µM (active),–
Cc1cc(C)c(C=C2C(=O)Nc3ccccc32)[nH]1,–,inactive
CC(COc1ccccc1)N(CCCl)Cc1ccccc1 (configuration not stated),–,inactive
C[C@@H]1C[C@H]2[C@@H]3C[C@H](F)C4=CC(=O)C(Cl)=C[C@]4(C)[C@@]3(F)[C@@H](O)C[C@]2(C)[C@@]1(O)C(=O)CO,–,inactive
Oc1ccc(N=Nc2ccccc2)cc1,–,inactive
